# The list is not random: actives were taken first. Their share in the collection is about 17%.
# DT40 TDP1 no CPT: qHTS for Inhibitors of human tyrosyl-DNA phosphodiesterase 1 (TDP1): qHTS in cells in absence of CPT; DT40 Tdp1-/- hTDP1 cells, no CPT, ATP luminescence, 48 h; Potency, µM (titrated, usually from 46.2 µM), for the others: top-dose activity change, negative = growth inhibition, hits mostly inhibitors; actives 15% (n = 420,000); AID 686978, 2013; further: on the % scale 0 is the no-effect control and ±100 the full control effect; nearly all actives have a fitted effect of over 55% in size
#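 A cellular qHTS used chicken DT40 cells lacking endogenous Tdp1 but carrying stably transfected human TDP1. Compounds were applied without camptothecin, and cell growth kinetics were judged by ATP-dependent luminescence after ≥48 hr.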
# TDP1 cell CPT: qHTS for Inhibitors of human tyrosyl-DNA phosphodiesterase 1 (TDP1): qHTS in cells in presence of CPT | chicken DT40 Tdp1-/-;hTDP1 cells + 20 nM CPT, ATP luminescence, 48 h | Potency, µM (series often up to 46.2 µM), for inactives: top-dose activity change, negative = growth inhibition, usual class: inhibitors | actives 12% (n = 420,000) | AID 686979, 2013; further: on the % scale 0 is the no-effect control and ±100 the full control effect; nearly all actives have a fitted effect of over 55% in size
#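 Chicken DT40 Tdp1-/- cells stably complemented with human TDP1 were seeded at 400 cells/well in medium containing 20 nM camptothecin, exposed to pin-transferred compounds, and grown at 37 °C for at least 48 hr. Viability was read as ATP luminescence.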
# ClpP mod: qHTS Assay for Activators of ClpP; Potency, µM (highest dose often 57.5 µM), for the others: at the highest dose activity change, negative = active; ATP-dependent Clp protease proteolytic subunit (Bacillus subtilis (strain 168)), P80244; purified B. subtilis ClpP, FRET peptide cleavage, 20 min; actives 1.9% (n = 340,000); AID 651965, 2013; active means well fitted falling curve with a large enough effect; inconclusive means small, poorly fitted or top-dose-only effect; inactive means no such curve, though single readings can be large or run the other way; further: the source files actives as falling curves though it sought activators and does not explain the sign; nearly all actives have a fitted effect of over 65% in size
#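 Purified B. subtilis ClpP, 10 microg/mL final in Tris/HCl pH8 with KCl, BSA, glycerol and Tween-20, cleaved an Abz/nitrotyrosine-quenched decapeptide. Fluorescence (ex 320, em 430) was read at 0 and 20 min at room temperature. Delta was normalized to 5.8 microM ADEP and DMSO/no-enzyme controls.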
# TDP1 inh: qHTS Assay for Inhibitors of Tyrosyl-DNA Phosphodiesterase (TDP1); actives 0.28% (n = 350,000); Tyrosyl-DNA phosphodiesterase 1 (Homo sapiens), Q9NUW8; AID 485290, 2010; Potency, µM (series often up to 130 µM), for the others: at the top dose activity change, negative = inhibition, actives largely listed as inhibitors; recombinant TDP1, AlphaScreen DNA substrate cleavage; further: on the % scale 0 is the no-effect control and ±100 the full control effect; nearly all actives have a fitted effect of over 40% in size
# Target sequence (Q9NUW8 whole entry, looked up): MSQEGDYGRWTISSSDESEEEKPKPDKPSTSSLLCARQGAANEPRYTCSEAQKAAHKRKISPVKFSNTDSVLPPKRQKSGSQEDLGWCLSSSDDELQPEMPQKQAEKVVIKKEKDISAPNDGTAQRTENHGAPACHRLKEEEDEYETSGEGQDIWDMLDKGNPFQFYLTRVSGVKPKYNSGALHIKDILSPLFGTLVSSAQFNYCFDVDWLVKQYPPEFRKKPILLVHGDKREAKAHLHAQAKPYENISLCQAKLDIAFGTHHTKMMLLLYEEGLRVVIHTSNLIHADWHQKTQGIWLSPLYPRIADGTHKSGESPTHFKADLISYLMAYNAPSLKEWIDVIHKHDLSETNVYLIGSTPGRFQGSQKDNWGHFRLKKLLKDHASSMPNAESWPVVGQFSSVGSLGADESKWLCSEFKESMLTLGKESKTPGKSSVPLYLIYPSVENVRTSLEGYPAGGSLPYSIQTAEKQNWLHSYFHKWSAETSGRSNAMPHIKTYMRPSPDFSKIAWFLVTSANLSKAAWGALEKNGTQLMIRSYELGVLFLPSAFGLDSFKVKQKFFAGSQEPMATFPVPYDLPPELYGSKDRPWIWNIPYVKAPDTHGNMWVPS
#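 E. coli-derived human Tdp1, 1 nM final. Cpd preinc 15 min RT; substrate 15 nM final, 5 min RT; AS bead mix 10 ug/ml final, 10 min RT. Signal loss = tyrosine-FITC cleavage. No-enzyme wells = max signal.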
# Starred values were filed as active, the others as inactive; ? = inconclusive; . = not tested or not shown; ! = not active in a repeat; [ ] = dose if it differs, or a comment. Unless noted, the call rests on the fitted dose curve; in most records, active means well fitted curve in the direction sought with a large enough effect; inconclusive means small, poorly fitted or top-dose-only effect, or another doubt; inactive means no such curve, though single readings can be large; an effect the other way counts as inactive or inconclusive. Potency means the concentration at half of the fitted maximal effect.
SMILES,DT40 TDP1 no CPT,TDP1 cell CPT,ClpP mod,TDP1 inh
COc1ccc(Oc2c(C=O)c3ccccc3n2C)cc1,?,?,-1%,0%
Fc1ccc(-c2csc(NC(=S)Nc3ccccc3)n2)cc1,?,21µM*,0%,.
Cc1ccsc1/C=N/NC(=O)c1cc(-c2ccncc2)nc2ccccc12,0.58µM*,0.58µM*,-2%,8%
O=C(NCCC1CCCCN1S(=O)(=O)c1ccc(F)cc1)C(=O)Nc1ccccc1 (configuration not stated),18µM*,?,-13%,0%
Cc1ccc([N+](=O)[O-])cc1N/C=C1\CCCCC1=O,?,?,.,5%
CC[C@]1(O)C[C@@H]2CN(CCc3c([nH]c4ccccc34)[C@](C(=O)OC)(c3cc4c(cc3OC)N(C=O)[C@H]3[C@@](O)(C(=O)OC)[C@H](C(=O)OC)[C@@]5(CC)C=CCN6CC[C@]43[C@H]65)C2)C1,0.019µM*,0.027µM*,.,13%[56.1 µM]
COc1ccc(CNC(=O)Nc2cccc3ccccc23)cc1,1%,-13%,32µM*,1%
CC(=O)Nc1ccc(SCC(=O)c2c(N)n(Cc3ccccc3)c(=O)n(C)c2=O)cc1,8.2µM*,?,.,0%
COC(=O)C[C@H]1c2ccccc2S(=O)(=O)N1c1ccc(N(C)C)cc1,10µM*,?,-1%,.
COc1ccc(S(=O)(=O)N2CCOCC2)cc1NC(=O)COC(=O)c1[nH]c(C)c(C(C)=O)c1C,-16%,-14%,.,2%
Cc1cc(C)cc(SCc2noc(C(=O)NCc3ccccc3)c2C(=O)NCc2ccccc2)c1,?,?,-2%,-11%
COC(=O)[C@@]12C[C@@H](CC(=O)NCCC(C)C)C(=O)N(CCc3ccc(OC)c(OC)c3)C1=CCC(C)(C)C2,21µM*,?,0%,.
CC(=O)c1ccc(NC(=O)Cn2ncc3c(C)n(Cc4ccc(F)cc4)c(C)c3c2=O)cc1,-17%,1%,-9%,0%
CC/C(=C/c1sc2ccccc2[n+]1CC)SC,12µM*,13µM*,2%,3%
CCCC(=O)Nc1cccc(S(=O)(=O)N(C)c2ccccc2)c1,?,16µM*,1%,4%
O=C(COc1ccccc1C(=O)Nc1ccccc1)c1ccc(F)cc1,?,?,.,0%
CCC(C)NC(=O)C(=O)Nc1c2c(nn1-c1ccccc1)CS(=O)(=O)C2 (configuration not stated),-6%,-11%,-5%,3%
C=CCn1c2ccccc2c(=O)c2cc(C#Cc3ccccn3)ccc21,18µM*,26µM*,4%,-8%
COc1ccc2c(c1)CCc1cnc(-n3ncc(C(=O)NCCCN4CCOCC4)c3C)nc1-2,?,-2%[9.04 µM],.,.
Cc1cc(C)cc(NC(=O)NCCc2c(C)nn(C)c2C)c1,-24%,-12%,1%,1%
O=C(O)c1cc2cc(F)ccc2[nH]1,-18%,-22%,0%,89µM*!
O=C(CCN1C(=O)/C(=C/c2cccs2)SC1=S)Nc1cccc(O)c1,?,-22%,.,11%
O=C(c1ccc2[nH]ccc2c1)N1CCCC(Nc2ccccc2)C1 (configuration not stated),10%,-3%,-3%,2%
O=C(NC1(C(F)(F)F)N=C(c2ccccc2)N(C2CCCCC2)C1=O)c1ccc(F)cc1 (configuration not stated),?,-25%,1%,-3%
CCOc1ccccc1CNC(=O)c1cnc2sc(N(CC)CC)nn2c1=O,?,?,8.9µM*,8%
SMILES,DT40 TDP1 no CPT,TDP1 cell CPT,ClpP mod,TDP1 inh
COc1ccc(CCNC(=O)c2ccc3c(c2)N(Cc2ccc(F)cc2)C(=O)CS3)cc1OC,16µM*,15µM*,0%,0%
CCCn1c(SCC(=O)N2CCN(c3ccc(OC)cc3)CC2)nc2c1c(=O)n(C)c(=O)n2C,16µM*,18µM*,1%,5%
COCC1CCN(C(=O)c2cc(COc3ccc(OC)c4ccccc34)on2)C1 (configuration not stated),?,?,-4%,.
COc1ccc(NC(=O)c2cc(C3CCCCN3C(=O)c3cc(OC)c(C)c(OC)c3)on2)c(C)c1 (configuration not stated),?,?,-6%,.
CCN(CC(=O)Nc1ccc(OC)cc1)CC(=O)Nc1cccc(S(=O)(=O)N2CCOCC2)c1,?,-26%,-1%,.
CCOC(=O)c1c(C)[nH]c(C)c1C(=O)CSc1nc2ccccc2c(=O)n1-c1ccc(C)cc1,10%,9%,?,8%
CCN1CCN(C(=O)CNC(=O)c2nn(-c3ccc(OC)cc3)c(=O)c3ccccc23)CC1,4%,3%,.,-7%
Cc1cccc2sc(N(CCCN(C)C)C(=O)c3nc4ccccc4s3)nc12,13µM*,13µM*,?,-3%
Cc1ccc([C@H]2C[C@H](n3cc(COC(=O)c4ccccc4)nn3)[C@@H](O)CN2CC2CCCCC2)cc1,21µM*,?,-1%,.
CC(=O)Nc1cccc(-c2ccnc3c2CC(C)(C(=O)Nc2cccc(OC(F)(F)F)c2)O3)c1 (configuration not stated),?,?,-5%,.
Cc1cccc(N2CCN(C(=O)C3CCN(Cc4nc(-c5ccc(Cl)cc5)oc4C)CC3)CC2)c1C,?,?,-2%,-3%
Cc1ccc(NC(=O)c2cc(-c3ccccc3)nn2-c2ccccc2)cc1,21µM*,?,?,1%
CCc1ccccc1NC(=S)N(CCOC)C(C)c1ccco1 (configuration not stated),?,?,.,1%
CC(C)CCNC(=O)CN(C(=O)Cn1nnc(-c2ccccc2F)n1)c1cccc2c1CCCC2,-6%,-3%,0%,4%
COCCn1nnnc1C(C(C)C)N(Cc1cccnc1)Cc1ccccc1Cl (configuration not stated),23µM*,?,-1%,9%
Cc1ccc(-c2cc3nc(-c4ccc(Br)cc4)cc(N)n3n2)cc1,?,?,28µM*,2%
Cc1cccc(NC(=S)NNC(=O)COc2ccc(Cl)cc2Cl)c1,-14%,7%,2%,1%
COC(=O)c1cc(S(=O)(=O)N2CCN(c3ccc(C)cc3C)CC2)cn1C,-30%,?,-1%,5%
Cn1cccc1/C=C1\SC(=S)N(NC(=O)c2cccc(Cl)c2)C1=O,-19%,9%,266%,9%
CC1CC(C)CN(CCCNC(=O)C2CCCN(S(=O)(=O)N3CC(C)CC(C)C3)C2)C1 (configuration not stated),11%,-14%,-2%,1%
Cc1cccc(CNc2ncncc2-c2ccc(C(=O)N(C)C)cc2)c1,3.7µM*,?,.,.
C[N+](C)(C)CCC(=O)c1cccc2ccccc12,0.92µM*,0.58µM*,.,17%[56.1 µM]
O=S(=O)(c1ccccc1)N1CCN(c2nnc(-c3ccccc3)c3ccccc23)CC1,15µM*,18µM*,.,5%
COc1cc(C2CC(=O)Nc3cc4c(cc32)OCCO4)cc(OC)c1O (configuration not stated),21µM*,?,-1%,2%[12.3 µM]

# Screening results from PubChem BioAssay.
